Results: PubChem BioAssay AID492998 (Southern Research Specialized Biocontainment Screening …, 2010)
The campaign covered roughly 2,300 compounds. About 550 (24%) were called active. A selection follows. Entries with a potency or affinity are not part of this list. A number with no mark means an inactive call. The rule behind the calls is not given here.

assay: Vero E6 cell cytotoxicity, dose response, cytotoxicity control for non-replicating M. tuberculosis project, secondary assay (AID 492998); settings: series mostly up to 20 µM; viability: at the top concentration;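 note: 100% = vehicle-treated cells and 0% = background wells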

SMILES	viability [%]
O=C(CN1CCN(c2ccccc2)CC1)Nc1nnc(-c2ccccc2)s1	97.5
Cc1ccc(C(=O)COC(=O)c2cccs2)cc1	97.8
CCCCCn1nnc2c(=O)oc3ccccc3c21	104
CCOc1ccc(NCC(=O)c2ccc(C)cc2)cc1	96.1
CCc1ccc(C2=C/C(=C/c3cccnc3)C(=O)O2)cc1	105
O=C(NN=C1C2CC3CC1CC(Cl)(C3)C2)c1cccs1	101
CC(C)(C)c1ccc(NC(=O)COc2ccc(-n3ccnc3)cc2)cc1	80.3
Cn1c(-c2cccc([N+](=O)[O-])c2)cnc1NCc1cccc(F)c1	95.4
Cc1ccc(C)c(NC(=O)c2cc([N+](=O)[O-])cc([N+](=O)[O-])c2)c1	97.9
Cc1cc(Cl)ccc1OC(C)C(=O)Nc1ccc([N+](=O)[O-])cn1 (centres undefined)	101
O=C(C/C=N\OCc1ccc([N+](=O)[O-])cc1)Nc1ccc(F)cc1F	102
Cc1cc(C)cc(OC(=O)CCN2C(=O)c3ccccc3C2=O)c1	90
O=C1c2ccccc2C(=O)N1CCOc1ccc(F)cc1	94.9
O=c1oc2ccccc2c(Nc2ccccc2O)c1[N+](=O)[O-]	108
CCOc1ccc(NC(=O)c2nnn(CC(=O)Nc3ccccc3OC)c2N)cc1	89.8
O=C(c1cc2ccccc2o1)N1CCN(Cc2ccccc2)CC1	104
C/C(=N\NC(=O)c1ccc([N+](=O)[O-])c(C)c1)c1ccccc1Cl	85.1
C/C(=N\NC(=O)c1ccccc1)c1nc2ccccc2n1C	104
COc1cc(/C=N/N(C)C)ccc1OC(=O)c1cccs1	94.7
Cc1cc(Cl)cc(C)c1OCCCCn1ccnc1	90.3
Clc1ccc(SCCCCn2ccnc2)cc1	73.8
Cc1ccc(CCC(=O)Nc2ccccc2F)s1	103
O=C(COC(=O)c1ccccc1)NCc1cccs1	98.4
O=C(CCc1ccc(Oc2cc([N+](=O)[O-])cc([N+](=O)[O-])c2)cc1)N1CCCCC1	87.9

SMILES	viability [%]
CSc1nn(-c2ccc(C(=O)OCC(=O)NC(=O)NC(C)C)cc2)c(=S)s1	98.1
CCN1C(=O)CC(N2CCC(c3nc4ccccc4[nH]3)CC2)C1=O (centres undefined)	99.8
CC(NCCCOc1cccc2ccccc12)c1ccccc1 (centres undefined)	74.2
O=C(COC(=O)c1ccccc1)NC12CC3CC(CC(C3)C1)C2	79
CCOC(=O)C1CSC(CC(=O)Nc2ccc(Cl)c(Cl)c2)C(=O)N1 (centres undefined)	101
O=C(C/C=N\OCc1ccc([N+](=O)[O-])cc1)Nc1ccc(Cl)cc1	112
O=C(Nc1cccnc1)c1ccc(-c2ccc(Cl)cc2)o1	101
O=C(Nc1nccs1)c1ccc(-c2ccc(Cl)cc2)o1	90.6
NC(=O)c1ccc(-c2ccc(Br)cc2)o1	87.4
CCOc1ccc(C(=O)Nc2ccc(N3CCN(C)CC3)cc2)cc1Br	74.8
O=C(CN1CCC(Cc2ccccc2)CC1)NC(=O)NC1CCCCC1	97.5
Cc1ccc2[nH]c3c(c2c1)CCCC3NCCO (centres undefined)	106
Cc1ccc(-c2nnc(-c3ccccc3)o2)cc1	94.8
c1ccc(-c2n[nH]c(-c3ccccn3)n2)nc1	89.1
CCOC(=O)N1CCC(NC(=O)C2CCN(c3nc(-c4ccc(OC)cc4)no3)CC2)CC1	97.2
COc1cccc(OC(=O)c2cc3ccccc3oc2=O)c1	105
CCOC(=O)Cn1cc(C#N)c2cccc(CC)c21	98.7
Cc1ccc(S(=O)(=O)NCC(=O)OCCOc2cccc(Cl)c2)cc1	98.4
Cc1cccnc1NC(=O)C1COc2ccccc2O1 (centres undefined)	104
O=C(OCc1nnc(-c2ccccc2)o1)c1cc([N+](=O)[O-])ccc1Cl	115
CC(C)OC(=O)c1c2c(n3ccccc13)C(=O)c1ccccc1C2=O	80.7
O=C(c1ccc(Br)o1)N1CCC(Cc2ccccc2)CC1	95.1
O=C(COc1ccc(Br)cc1)Nc1ccc([N+](=O)[O-])cn1	101
O=C(N/N=C/c1coc2ccccc2c1=O)c1ccc(Cl)cc1	95.9

SMILES	viability [%]
O=C(OCC(=O)N1CCN(c2ccccc2)CC1)c1ccc(Cl)cc1[N+](=O)[O-]	95.6
COC(=O)C1=C(N)OC2=C(C(=O)CC(C)(C)C2)C1c1cccnc1 (centres undefined)	94.6
O=C(OCC(=O)N1CCCC1)c1cc(Br)ccc1Cl	102
O=C(N/N=C/c1ccccn1)c1cccc(S(=O)(=O)Nc2ccccc2Cl)c1	87.2
Cc1ccc2oc(=O)c3cc(C(=O)NCCCN4CCCCCC4)sc3c2c1	94
CS(=O)(=O)Nc1cccc2cccnc12	71.2
Cc1cc(C)n2nc(S(=O)(=O)Nc3c(Cl)cccc3Cl)nc2n1	103
CC1C/C(=N/NC(=O)c2cccc(F)c2)c2ccc(O)cc2C1 (centres undefined)	101
O=C(Nc1c(F)cc(F)cc1Br)c1cc(-c2ccccc2)on1	93.9
O=C(O)c1ccccc1-c1ccccc1C(=O)Nc1nc2ccccc2s1	106
O=C(Nc1nccs1)c1ccccn1	95.1
O=C(NNc1nc2ccccc2s1)c1ccc(F)cc1	91.5
CCOCC(=O)Nc1nc2ccc(C)cc2s1	109
Cc1ccc2nc(NC(=O)COC(=O)c3ccc(Br)o3)sc2c1	100
CC1=NN(C(=O)c2ccccc2Cl)C(O)(c2ccccc2)C1 (centres undefined)	105
CCc1nnc(N/N=C/c2ccc(N3CCC(C)CC3)c([N+](=O)[O-])c2)n1N	103
COc1ccc(C(=O)COC(=O)c2ccccc2O)c(OC)c1	93.9
COC(=O)c1cc(/C=C/c2ccccc2)on1	82
COc1cc(/C=C2/C(=O)NN(c3ccc(Cl)cc3)C2=O)ccc1OC(=O)c1ccco1	100
CC(C)CNc1nc(=S)nc(N(C)C)[nH]1	106
Cc1cccc(NC(=O)COC(=O)CCc2c[nH]c3ccccc23)c1	103
O=C(OCC(=O)N1CCN(c2ccccc2)CC1)c1ccc2ccccc2n1	88.3
O=[N+]([O-])c1ccc(CN2CCN(c3ccc(F)cc3)CC2)o1	101
CCOC(=O)c1cc(-c2csc(COc3ccccc3Cl)n2)on1	100

SMILES	viability [%]
O=C(NCCc1ccccc1)c1nc(-c2cccs2)no1	96.4
COc1cccc2cc(C(=O)NCc3ccc(F)cc3)c(=N)oc12	103
c1cncc(-c2noc(CC3CCCCC3)n2)c1	106
CCN1CCC(=NNC(=O)c2ccco2)CC1	112
O=C1NC2(CCC3(CC2)OCCO3)NN1c1ccc(Cl)cc1	91.6
CC(NC(=O)c1cccc(F)c1)C1CC2CCC1C2 (centres undefined)	109
Cc1ccc(C(C)C)c(OCC(=O)OCc2c(C)noc2C)c1	88.1
CC1CCN(C(=O)c2ccc(-c3ccccc3Cl)o2)CC1	89.8
Cc1ccc(CC(=O)Nc2ccc(Cl)cn2)cc1	101
CCn1c(-c2ccco2)nc2ccccc21	91.9
CCCn1c(CNc2ccccc2O)nc2ccccc21	74.6
Cc1ccc(C(=O)n2c(N)nc3ccccc32)cc1	78.2
O=C(Nc1nc2ccccc2n1CCN1CCCC1)c1ccc(Cl)cc1	91.2
COc1cccc(-c2cc3nc4c(c(NCC(C)(C)CN(C)C)n3n2)CCCC4)c1	70.8
CCOC(=O)CC(NS(=O)(=O)Cc1ccccc1)c1ccc(C)cc1 (centres undefined)	80
CCOC(=O)COn1c2c(c3c4no[n+]([O-])c4ccc31)CCCC2	99.8
COC(=O)c1ccccc1NC(=O)C1CC(c2ccc(F)cc2)=NO1 (centres undefined)	79.8
COc1cc(/C=C2/C(=O)NN(c3cccc(C)c3)C2=O)ccc1OC(=O)c1ccco1	99.8
O=C(Oc1cccc2cccnc12)c1cccc(-n2cnnn2)c1	97.1
Cc1nc2ccc(NC(=O)c3ccc([N+](=O)[O-])cc3[N+](=O)[O-])cc2s1	90.1
CCN(CC)CCNC(=O)c1[nH]c2ccc(OCc3ccccc3)cc2c1C	80.3
CSc1ccccc1NC(=O)c1cc(C(C)C)on1	91.5
O=C(COc1ccc(-c2ccccc2)cc1)Nc1cccnc1	91.4
O=C(OCC(=O)N1CCCCC1)c1cc2ccccc2cc1O	92.3

SMILES	viability [%]
CCOC(=O)c1cc2cc3ccccc3cc2oc1=O	99.8
CCOC(=O)COc1ccc(C(=O)c2ccccc2)c(O)c1	99.3
Cc1ccn2nc(S(=O)(=O)Nc3c(F)cccc3F)nc2n1	104
CN(C)CC/C=C1\c2cc(Cl)ccc2Sc2cc(F)c(F)cc21	81.6
COc1ccc(C(=O)Nc2ccccc2C(=O)N/N=C/c2ccco2)cc1	102
Nc1nc2ccccc2n1C(=O)c1ccc(F)cc1	88.6
CCn1cc(/C=N\NC(=O)c2ccc(F)cc2)cn1	110
Cn1c(NC(=O)c2ccccc2)nc2ccccc21	78.7
Cc1nc2ccc(NC(=O)COc3cccc(F)c3)cc2s1	99.7
O=C(COC(=O)c1cccc([N+](=O)[O-])c1)NCc1cccs1	99.3
COc1ccc(CN2CCC(C(=O)Nc3ccc(Oc4cccnc4)cc3)CC2)c(C)c1C	91.2
CSCCOC(=O)COc1ccc(/C=N/NC(=O)c2c(Cl)cnn2C)cc1	101
O=C(COc1ccc(Br)cc1)N/N=C1/SCC(=O)N1Cc1ccco1	91.2
O=C(C/C=N\OCc1ccc([N+](=O)[O-])cc1)Nc1ccc(Br)cc1	85.4
COc1ccccc1CCNC(=O)c1ccc(C)o1	102
NC1=NC[C@H](Cc2ccc(O)cc2)N1CCc1cccc2ccccc12	89.6
O=C(N/N=C/C=C/c1ccccc1)c1ccccn1	106
Cc1ccc(NCCC(=O)c2cccs2)cc1	86.7
CCc1ccc(/C=N/NC(=O)c2ccccn2)cc1	97.9
Cc1ccc(-c2noc(CCCC(=O)Nc3cccnc3)n2)cc1	93.5
CCCCCCCC(=O)NNC(=O)c1ccc(F)cc1	89.9
CCCCCCCC(=O)N/N=C(/C)c1c(O)cc(C)oc1=O	84.1
CCCc1cc(C(=O)Nc2ccccc2SC)no1	109
